Bioassay records: PubChem BioAssay, National Center for Advancing Translational Sciences (NCATS)
This is a sample that favours compounds with a hit; in the whole collection about 8.1% have one here.
KB-V1 MDR tox: kills drug-selected multidrug resistant KB-V1 cells | AID 1347076 | KB-V1 MDR cells viability, CellTiter-Glo, 72 h | Potency, µM (series often up to 46.1 µM), most hits filed as cytotoxic | 400,000 compounds, 3.4% hits; also: % is scaled to controls: 0 for no effect and ±100 for the full control effect; nearly all actives have a fitted effect of over 60% in size
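Compound-treated KB-V1 multidrug-resistant cells, 72 h, 37 degrees C; viability by CellTiter-Glo. Fitted qHTS curves give the values.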
ELG1 DNA repair: ELG1-dependent DNA repair inhibition; Potency, µM (titrated, usually from 46.1 µM), for inactives: top-dose activity change, negative = inhibition, most hits filed as inhibitors; HEK293T ELG1-luciferase reporter, luminescence, 16 h; DNA damage induced by 5-fluorouridine; 330,000 compounds, 2.3% hits; also: % is scaled to controls: 0 for no effect and ±100 for the full control effect; nearly all actives have a fitted effect of over 55% in size
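Quantitative HTS, concentration-response format. 2,000 cells/well co-treated with 5-fluorouridine and compound, 16 hr in 5% CO2 at 37 °C; ONE-Glo luminescence read after 30 min.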
MCF10A rerep: DNA re-replication induction in MCF 10a cells; MCF 10A DNA re-replication, Hoechst nuclear intensity, 48 h; Potency, µM (titrated, usually from 46.1 µM), for inactives: top-dose activity, positive = re-replication, most hits filed as activators; 350,000 compounds, 2.9% hits; also: % of control where 0% means no effect; nearly all actives have a fitted effect of over 50% in size
KB-3-1 cytotox: kills parental KB-3-1 adenocarcinoma cells; KB-3-1 viability, CellTiter-Glo ATP luminescence, 72 h; Potency, µM (highest dose often 46.1 µM), most hits filed as cytotoxic; 400,000 compounds, 1.4% hits; also: % is scaled to controls: 0 for no effect and ±100 for the full control effect; nearly all actives have a fitted effect of over 60% in size
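72 h, 37 °C compound treatment of KB-3-1 parental cells; CellTiter-Glo added, 10 min, luminescence read. Data corrected against DMSO-only plates and normalized before curve fitting.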
SW480 rereplic: DNA re-replication induction in SW480 cells; SW480 DNA re-replication, Hoechst DNA content imaging, 48 h; Potency, µM (doses to about 46.1 µM), for the others: at the top dose re-replication activation, usual class: activators; 340,000 compounds, 1.8% hits; also: % of control where 0% means no effect; nearly all actives have a fitted effect of over 55% in size
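Per well, 250 cells were exposed to pinned compound for 48 hr. Nuclear DNA was visualised with Hoechst (40 min, 37 C) and total object intensity recorded by fluorescence scanning.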
* hit, by the source's call; ! = not active in a repeat; [ ] = remark or other dose. Calls follow the shape of the dose curve; as a rule, active = well fitted curve in the direction sought with a large enough effect; inconclusive = small, poorly fitted or top-dose-only effect, or another doubt; inactive = no such curve, though single readings can be large; an effect the other way counts as inactive or inconclusive. Potency is read from the fitted curve at half-maximal effect.

Results for COC(=O)c1ccccc1NC(=O)Cn1nnc(-c2ccc(OC)cc2)n1 ?
KB-V1 MDR tox: 14.6µM*!; ELG1 DNA repair: inconclusive; MCF10A rerep: 15.7%; KB-3-1 cytotox: inactive; SW480 rereplic: -2.0%

How did C/C(=N\Nc1ccc([N+](=O)[O-])cc1)c1ccc(-n2nncc2C)cc1 do in these assays?
KB-V1 MDR tox: inconclusive; ELG1 DNA repair: 7.31µM*; MCF10A rerep: inconclusive; KB-3-1 cytotox: inactive; SW480 rereplic: inconclusive

What do the screens show for `CCCCc1ccc(N/C(N)=N/c2nc(C)cc(C)n2)cc1`?
KB-V1 MDR tox: 6.51µM*; ELG1 DNA repair: inconclusive; MCF10A rerep: inconclusive; KB-3-1 cytotox: inconclusive; SW480 rereplic: inconclusive

How did Nc1ccc2c(c1)C(=O)c1cc(Cl)c(Cl)cc1-2 do in these assays?
KB-V1 MDR tox: inactive; MCF10A rerep: -38.9%; KB-3-1 cytotox: inactive; SW480 rereplic: 17.0%

What do the screens show for `CC1CCN(c2ccccc2NC(=S)NC(=O)c2ccco2)CC1`?
KB-V1 MDR tox: 18.4µM*; MCF10A rerep: 18.4µM*; KB-3-1 cytotox: inactive; SW480 rereplic: 9.1%

Results for Cc1cc(/C=C2\SC(=S)N(C)C2=O)c(C)n1-c1ccccc1O ?
KB-V1 MDR tox: inconclusive; MCF10A rerep: 13µM*; KB-3-1 cytotox: inconclusive; SW480 rereplic: 11.6µM*

Results for C[C@]12c3[nH]c4ccc(Cl)cc4c3CCN1C(=O)[C@@H](CC(=O)NCCc1ccccn1)C[C@@H]2C(=O)N1CCCCC1 ?
KB-V1 MDR tox: inactive; ELG1 DNA repair: 7.3µM*; MCF10A rerep: inconclusive; KB-3-1 cytotox: inactive; SW480 rereplic: -6.4%

What do the screens show for `Cc1oc(-c2ccc(Cl)cc2)nc1CSCC(=O)NCCCN1CCOCC1`?
KB-V1 MDR tox: 16.4µM*; ELG1 DNA repair: inconclusive; MCF10A rerep: inconclusive; KB-3-1 cytotox: inactive; SW480 rereplic: 3.1%

How did Cn1cnc(C(=O)NCc2ccc(CNC(=O)OC(C)(C)C)cc2)c1C(=O)NCc1ccc(CNC(=O)OC(C)(C)C)cc1 do in these assays?
KB-V1 MDR tox: inactive; ELG1 DNA repair: inconclusive; MCF10A rerep: -4.5%; KB-3-1 cytotox: inactive; SW480 rereplic: 0.4%

Results for CCCC(=O)N1CCc2cc(OC)c(OC)cc2C1COc1ccc(C(=O)OC)cc1 (stereo not given) ?
KB-V1 MDR tox: inconclusive; KB-3-1 cytotox: inactive

What do the screens show for `COc1ccccc1Cn1c(=S)[nH]c2cc(C(=O)N3CCC(C(N)=O)CC3)ccc2c1=O`?
KB-V1 MDR tox: inactive; ELG1 DNA repair: 21.1%; MCF10A rerep: 12.2%; KB-3-1 cytotox: inactive; SW480 rereplic: 5.1%

What do the screens show for `Cc1cc[n+](CCC2CCCCC2)cc1`?
KB-V1 MDR tox: inactive; KB-3-1 cytotox: 20.6µM*

How did COc1ccc(NC(=O)NNC(=O)c2ccc3ccccc3c2O)c(OC)c1 do in these assays?
KB-V1 MDR tox: inconclusive; ELG1 DNA repair: 0.4%; MCF10A rerep: 4.5%; KB-3-1 cytotox: inactive; SW480 rereplic: -13.7%

Results for CC(=O)Nc1ccc(OC2=NS(=O)(=O)c3ccccc32)cc1 ?
KB-V1 MDR tox: inactive; KB-3-1 cytotox: inactive

What do the screens show for `CCCC[C@H]1COCCS(=O)(=O)N1Cc1ccc(C)cc1`?
KB-V1 MDR tox: 16.4µM*; ELG1 DNA repair: 5.9%; MCF10A rerep: -0.9%; KB-3-1 cytotox: 16.4µM*; SW480 rereplic: -5.0%

What do the screens show for `O=C(Nc1ccc2sccc2c1)c1ccc(Cl)s1`?
KB-V1 MDR tox: inactive; ELG1 DNA repair: inconclusive; MCF10A rerep: 18.4µM*; KB-3-1 cytotox: inactive; SW480 rereplic: -2.1%

Results for O=c1c2ccccc2nc(COc2ccccc2)n1/N=C/c1cc([N+](=O)[O-])ccc1O ?
KB-V1 MDR tox: 7.31µM*; ELG1 DNA repair: -20.8%; MCF10A rerep: 26.0%; KB-3-1 cytotox: inconclusive; SW480 rereplic: 6.9%

Results for Cc1ccc(CNC(=O)Cn2c(=O)n(-c3ccc(C)c(F)c3)c(=O)c3sc4ccccc4c32)cc1 ?
KB-V1 MDR tox: inactive; KB-3-1 cytotox: inactive

What do the screens show for `CN(Cc1ccccc1)C(=O)c1[nH]cnc1C(=O)Nc1cccc(Cl)c1`?
KB-V1 MDR tox: inactive; ELG1 DNA repair: inconclusive; MCF10A rerep: 9.6%; KB-3-1 cytotox: inactive; SW480 rereplic: -2.8%

How did CCOc1ccc(-c2nc(CSCC(=O)N3CCN(c4cccc(C(F)(F)F)c4)CC3)c(C)o2)cc1 do in these assays?
KB-V1 MDR tox: 18.4µM*; KB-3-1 cytotox: inconclusive

What do the screens show for `CC(C)c1nnc(NC(=O)C2CCN(C(=O)C(C)(C)C)CC2)s1`?
KB-V1 MDR tox: inactive; KB-3-1 cytotox: inactive

Results for CCOc1cc(CNCCSc2nnnn2C)cc(Br)c1OCc1ccc(F)cc1 ?
KB-V1 MDR tox: 18.4µM*; ELG1 DNA repair: -19.5%; MCF10A rerep: 27.5%; KB-3-1 cytotox: inconclusive; SW480 rereplic: inconclusive

How did O=C(CCCCCn1c(=O)[nH]c2ccccc2c1=O)N1CCN(Cc2ccc3c(c2)OCO3)CC1 do in these assays?
KB-V1 MDR tox: inactive; ELG1 DNA repair: 18.4µM*; MCF10A rerep: 17.6%; KB-3-1 cytotox: inactive; SW480 rereplic: -2.3%

How did Cc1cccc(C)c1NC(=O)CN do in these assays?
KB-V1 MDR tox: inconclusive; ELG1 DNA repair: 0.0%; MCF10A rerep: -8.3%; KB-3-1 cytotox: inactive; SW480 rereplic: 18.4µM*

What do the screens show for `CN(C)c1nc(NS(=O)(=O)c2ccc(Cl)cc2)nc(N(C)C)n1`?
KB-V1 MDR tox: 13µM*; ELG1 DNA repair: inconclusive; MCF10A rerep: 9.0%; KB-3-1 cytotox: inactive; SW480 rereplic: 1.8%

How did Cc1ccc(-c2nc(P(=O)(c3ccccc3)c3ccccc3)c(N3CCOCC3)o2)cc1 do in these assays?
KB-V1 MDR tox: inactive; ELG1 DNA repair: -23.2%; MCF10A rerep: inconclusive; KB-3-1 cytotox: inactive; SW480 rereplic: 26.6%

What do the screens show for `CCCCN(C(=O)c1ccc(S(=O)(=O)N2CCCCC2)cc1)C1CCS(=O)(=O)C1` (stereo not given)?
KB-V1 MDR tox: inactive; ELG1 DNA repair: inconclusive; MCF10A rerep: 5.8%; KB-3-1 cytotox: inactive; SW480 rereplic: 29.5%

What do the screens show for `CC(C)N(C(=O)COC(=O)CCC(=O)c1cccs1)c1ccccc1`?
KB-V1 MDR tox: inactive; ELG1 DNA repair: 0.0%; MCF10A rerep: 2.4%; KB-3-1 cytotox: inactive; SW480 rereplic: -16.5%

What do the screens show for `O=[N+]([O-])c1cc2ccccc2c(O)c1O`?
KB-V1 MDR tox: inconclusive; KB-3-1 cytotox: inactive

Results for CCOc1ccc(CCNC(=O)c2cccc(-n3cnnn3)c2)cc1OCC ?
KB-V1 MDR tox: 18.4µM*; ELG1 DNA repair: -19.7%; MCF10A rerep: 1.9%; KB-3-1 cytotox: inactive; SW480 rereplic: -1.9%
